In PubChem BioAssay AID1159580 (chemical genetic matrix, 2015):
In all, about 5,500 compounds went through this assay and about 2,000 (36%) were called active. Not shown: some 18% with an inconclusive outcome. Cut-off read from the data, not from the text of the source: active = normalized growth mostly below about 0.91 (no sharp cut-off); inconclusive = no clear call, values can overlap the other calls; inactive = mostly above about 0.92. This is one part of the list.

Test: chemical genetic growth profiling, strain panel (AID 1159580);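 note: tested at 20 µM; growth read once vehicle control cultures reached saturation at 30 °C; 1 = growth at the plate median or of vehicle wells; lower values mean less growth of the strain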
Conditions: S. cerevisiae deletion strains, growth OD
[1] = locus YAL013W, strain DEP1, stronger effect = lower value
[2] = locus YBR229C, strain ROT2, stronger effect = lower value
[3] = locus YDL101C, strain DUN1, stronger effect = lower value
[4] = locus YDL134C, strain PPH21, stronger effect = lower value
[5] = locus YDR150W, strain NUM1, stronger effect = lower value
[6] = locus YEL061C, strain CIN8, stronger effect = lower value
[7] = locus YGR078C, strain PAC10, stronger effect = lower value
[8] = locus YHR030C, strain SLT2, stronger effect = lower value
[9] = locus YHR087W, strain rtc3, stronger effect = lower value
[10] = locus YJR043C, strain POL32, stronger effect = lower value
[11] = locus YJR075W, strain HOC1, stronger effect = lower value
[12] = locus YLR039C, strain RIC1, stronger effect = lower value
[13] = locus YLR058C, strain SHM2 (second series), stronger effect = lower value
[14] = locus YLR085C, strain ARP6, stronger effect = lower value
[15] = locus YLR262C, strain YPT6, stronger effect = lower value
[16] = locus YML094W, strain GIM5, stronger effect = lower value
[17] = locus YMR219W, strain ESC1, stronger effect = lower value
[18] = locus YMR263W, strain SAP30, stronger effect = lower value
[19] = locus YNL128W, strain TEP1, stronger effect = lower value
[20] = locus YNL153C, strain GIM3, stronger effect = lower value
[21] = locus YNL298W, strain CLA4 (second series), stronger effect = lower value
[22] = locus YNL322C, strain KRE1, stronger effect = lower value
[23] = locus YNR030W, strain Alg12, stronger effect = lower value
[24] = locus YPL055C, strain LGE1, stronger effect = lower value
[25] = locus YPL241C, strain CIN2, stronger effect = lower value
[26] = locus YPR135W, strain CTF4, stronger effect = lower value
[27] = locus YGR229C, strain SMI1, stronger effect = lower value
[28] = locus YJL187C, strain SWE1, stronger effect = lower value

Measured: normalized growth

COc1ccc2c(c1)CCCN2C(=O)NC(=O)c1c(F)cccc1Cl
inactive: [1] 1 | [2] 1.01 | [3] 1.04 | [4] 0.984 | [5] 1.07 | [6] 0.998 | [7] 1.02 | [8] 1.06 | [9] 0.95 | [10] 1.04 | [11] 0.997 | [12] 0.967 | [13] 0.975 | [14] 1 | [15] 0.925 | [16] 0.973 | [17] 0.997 | [18] 1.04 | [19] 1.01 | [20] 1.03 | [21] 1.03 | [22] 0.998 | [23] 1 | [24] 0.98 | [25] 1.02 | [26] 1.05

COc1ccc(OCC(N)=O)cc1
inactive: [1] 1.01 | [2] 1.02 | locus YCL061C, strain MRC1, stronger effect = lower value 1.01 | [3] 1.01 | [4] 1.01 | [5] 0.898 | [6] 1.03 | [7] 1.01 | [27] 1.01 | [8] 1.07 | [9] 1.01 | [28] 1.01 | [10] 1.02 | [11] 1.04 | [12] 1.02 | [13] 1.02 | [14] 1.05 | [15] 1.04 | [16] 1.02 | [17] 1.01 | [18] 0.996 | locus YMR307W, strain GAS1, stronger effect = lower value 1.07 | [19] 1.01 | [20] 1.01 | [21] 1.03 | [22] 1.03 | [23] 1.02 | locus YOL006C, strain TOP1, stronger effect = lower value 1.01 | [24] 1.01 | [25] 1.02 | [26] 1.04

COc1ccc(C(=O)C2CCNCC2)cc1
inactive: [1] 0.991 | [2] 0.974 | [3] 0.972 | [5] 1.03 | [6] 1.01 | [7] 0.99 | [27] 1.01 | [8] 1.06 | [9] 0.974 | [28] 1 | [10] 1.01 | [11] 1.01 | locus YKL190W, strain CNB1, stronger effect = lower value 1 | [12] 1 | [13] 0.988 | [14] 1.09 | [15] 0.998 | [16] 0.969 | [17] 0.998 | [18] 1.02 | [19] 0.983 | [20] 1.02 | [21] 0.998 | [22] 1 | [23] 1.01 | [24] 1.01 | [25] 1.07 | [26] 0.995
